The record followed here is PubChem BioAssay.

Values without a mark were called inactive. Activity calls are given as the source filed them.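 How the source made its calls: active means normalized viability below 100% at a tested concentration; inactive means the rest.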

A short description of one experiment: drug combination growth inhibition, ovarian cancer – cell-based, oncology-focused library, rucaparib conditional, profiling panel (AID 1508598). The settings on record: patient-derived ovarian cancer cells, CellTiter-Glo viability, 144 h; at 0.00488 µM; OCI-C5x cells; with rucaparib 10 µM; hits give low values; 100% = cells with rucaparib alone.
With `O=C(CCCCCCC(=O)Nc1ccc([C@H]2O[C@@H](CSc3nc(-c4ccccc4)c(-c4ccccc4)o3)C[C@@H](c3ccc(CO)cc3)O2)cc1)NO`, the viability is 115%.

`CNC(=O)c1cc(Oc2ccc(NC(=O)Nc3ccc(Cl)c(C(F)(F)F)c3)c(F)c2)ccn1`: the viability is 109%.

In the case of `CS(=O)(=O)N1CCc2c(-c3cnc(N)nc3)nc(N3CCOCC3)nc21`, the viability is 96.5% (active).

For `Nc1ccn([C@@H]2O[C@H](CO)[C@@H](O)C2(F)F)c(=O)n1`, the viability is 81% (active).

On to `CNC(=O)c1cc(COc2nnc(Nc3ccc(Cl)cc3)c3ccoc23)ccn1`, for which the viability was 108%.

Staying with this experiment, now noted: patient-derived ovarian cancer cells, CellTiter-Glo viability, 144 h; at 0.00488 µM; OCI-C5x cells; without rucaparib; hits give low values.
Consider `O=C(CCCCCCC(=O)Nc1ccc([C@H]2O[C@@H](CSc3nc(-c4ccccc4)c(-c4ccccc4)o3)C[C@@H](c3ccc(CO)cc3)O2)cc1)NO`, for which the viability is 132%.

`CNC(=O)c1cc(Oc2ccc(NC(=O)Nc3ccc(Cl)c(C(F)(F)F)c3)c(F)c2)ccn1`: the viability is 98.5% (active).

Consider `CS(=O)(=O)N1CCc2c(-c3cnc(N)nc3)nc(N3CCOCC3)nc21`, for which the viability was 111%.

As to `Nc1ccn([C@@H]2O[C@H](CO)[C@@H](O)C2(F)F)c(=O)n1`, the viability is 80% (active).

As to `CNC(=O)c1cc(COc2nnc(Nc3ccc(Cl)cc3)c3ccoc23)ccn1`, the viability was 113%.

Staying with this experiment, now noted: patient-derived ovarian cancer cells, CellTiter-Glo viability, 144 h; at 0.00488 µM; OCI-P5x cells; with rucaparib 20 µM; hits give low values; 100% = cells with rucaparib alone.
Consider `O=C(CCCCCCC(=O)Nc1ccc([C@H]2O[C@@H](CSc3nc(-c4ccccc4)c(-c4ccccc4)o3)C[C@@H](c3ccc(CO)cc3)O2)cc1)NO`, for which the viability was 90% (active).

`CNC(=O)c1cc(Oc2ccc(NC(=O)Nc3ccc(Cl)c(C(F)(F)F)c3)c(F)c2)ccn1`: the viability is 114%.

Consider `CS(=O)(=O)N1CCc2c(-c3cnc(N)nc3)nc(N3CCOCC3)nc21`, for which the viability was 113%.

In the case of `Nc1ccn([C@@H]2O[C@H](CO)[C@@H](O)C2(F)F)c(=O)n1`, the viability was 57.2% (active).

On to `CNC(=O)c1cc(COc2nnc(Nc3ccc(Cl)cc3)c3ccoc23)ccn1`, for which the viability is 102%.

Still in this experiment, the particulars now being: patient-derived ovarian cancer cells, CellTiter-Glo viability, 144 h; at 0.00488 µM; OCI-P5x cells; without rucaparib; hits give low values.
With `O=C(CCCCCCC(=O)Nc1ccc([C@H]2O[C@@H](CSc3nc(-c4ccccc4)c(-c4ccccc4)o3)C[C@@H](c3ccc(CO)cc3)O2)cc1)NO`, the viability is 108%.

With `CNC(=O)c1cc(Oc2ccc(NC(=O)Nc3ccc(Cl)c(C(F)(F)F)c3)c(F)c2)ccn1`, the viability is 109%.

On to `CS(=O)(=O)N1CCc2c(-c3cnc(N)nc3)nc(N3CCOCC3)nc21`, for which the viability was 112%.

`Nc1ccn([C@@H]2O[C@H](CO)[C@@H](O)C2(F)F)c(=O)n1`: the viability was 22.9% (active).

`CNC(=O)c1cc(COc2nnc(Nc3ccc(Cl)cc3)c3ccoc23)ccn1`: the viability is 108%.

The viability is a read-out of living cells in per cent, often relative to untreated cells.
